Experimental findings from PubChem BioAssay (Tox21) are described below.

The structures appear in SMILES notation. Calls of active or inactive are those of the source. Calls follow the shape of the dose curve; as a rule, active = well fitted activation curve with a large enough effect in the repeat runs; inconclusive = weak or mixed curves; inactive = flat fitted curve, though single readings scatter.
% is scaled to controls: 0 for no effect and ±100 for the full control effect.

A short description of the assay: A CellTox Green Cytotoxicity Assay to monitor cytotoxicity in HEK293 cells - 0 hour (AID 1224869). Also: nearly all actives have a fitted effect of over 50% in size. The conditions noted are these: CellTox Green fluorescence; series mostly up to 76.8 µM; cytotoxicity: at the top concentration. From the text:
National Center for Advancing Translational Sciences [NCATS]
NIH Chemical Genomics Center [NCGC]
U.S. Environmental Protection Agency [EPA]
National Institutes of Environmental Health Sciences [NIEHS]
National Toxicology Program [NTP]
Cell-based models are critical for drug discovery. Determining the natural cytotoxic effects resulting from test compounds is an essential research activity. A CellTox Green Cytotoxicity Assay to monitor cytotoxicity in real time of continues cell culture during 40 hours of the compound treatment was used to screen Tox21 10K library compounds in Hek293 cells. CellTox Green Cytotoxicity Assay is a nonlytic, homogeneous, biofluorescent method to measure cytotoxicity in cell culture after experimental manipulation. The assay system uses a proprietary asymmetric cyanine dye that is excluded from viable cells but preferentially stains the dead cell's DNA. […] Viable cells produce no appreciable increases in fluorescence. Therefore, the fluorescence signal produced by the binding interaction with dead cell DNA is proportional to cytotoxicity.
The mixture of Hek293 cell suspension and reagents were dispensed at 600cells/6 ul/well in 1536-well tissue culture treated black solid bottom plates using a Multidrop dispenser. After the assay plates were incubated at a 37 C/5% CO2 incubator for 5 hours, 23 nL of compounds dissolved in DMSO, positive and negative controls was transferred to the assay plate by a pintool work station. The plates were incubated at 37 C for 40 hours. The fluorescence intensity were measured at 0h, 8h, 16h, 24h, 32h and 40h time points using ViewLux plate reader during compound treatment.
As for `CCOC(=O)Nc1ccc2c(c1)N(C(=O)CCN1CCOCC1)c1ccccc1S2`, the “cytotoxicity” value was -1.49% [at 35.3 µM] (inactive). The result for `CCn1cc(C(=O)O)c(=O)c2cc(F)c(N3CCN(C)CC3)cc21` reads -2.39% [at 15.8 µM] (inactive); that for `CCCCCC[C@@H](CCC)C(=O)O`, 0.32% [at 35.3 µM] (inactive). The result for `CC(=O)N[C@@H](CCC(N)=O)C(=O)O` reads -5.9% [at 35.3 µM] (inactive). The result for `CC1=CC(=O)CCC1` reads 0.659% (inactive); that for `CCCCCCOC(=O)CC(CC(=O)OCCCCCC)(OC(=O)CCC)C(=O)OCCCCCC`, -6.4% (inactive); that for `NC(=O)c1ncn([C@@H]2O[C@H](CO)[C@@H](O)[C@H]2O)c1O`, 20.1% [at 35.3 µM] (inactive). In the case of `CCC(=O)c1cccc(Cl)c1`, the “cytotoxicity” value is 2.89% (inactive). As to `C1=C\CC/C=C\CC/C=C\CC/1`, the “cytotoxicity” value is -1.18% (inactive). The result for `OCC(CO)(CO)COCC(CO)(CO)CO` reads -7.95% (inactive); that for `O=C1OC(=O)c2cc([N+](=O)[O-])ccc21`, -6.28% (inactive). As to `CCCc1ccccc1O`, the “cytotoxicity” value was 4.3% (inactive). The result for `CCCCCCCCC=O` reads -0.428% (inactive); that for `COc1cccc(Br)c1`, 17.8% (inactive); that for `C#CC(O)CCCCC` (stereo not given), -7.51% (inactive). As for `CC(=O)O[C@H](CC(=O)[O-])C[N+](C)(C)C`, the “cytotoxicity” value was -0.0414% (inactive).

For `CCOC(=O)Cn1c(=O)sc2cccc(Cl)c21`, the “cytotoxicity” value was 1.53% (inactive).

As to `O=c1[nH]c2ccccc2c(=O)n1CCCl`, the “cytotoxicity” value was 2.13% [at 35.3 µM] (inactive).

For the compound `CCCCc1ccc2cccc(S(=O)(=O)O)c2c1`, the “cytotoxicity” value was -7.05% (inactive). The result for `CC(CCO)CCCC(C)(C)O` (stereo not given) reads 3.77% (inactive); that for `CC(C)(C)OC(=O)N1C[C@@H](F)C[C@H]1C(=O)O`, 1.27% (inactive); that for `Cc1ccc(N)cc1[N+](=O)[O-]`, 2.4% (inactive). On to `NS(=O)(=O)c1cc2c(cc1Cl)NC(CSCc1ccccc1)=NS2(=O)=O`, for which the “cytotoxicity” value was -8.34% [at 35.3 µM] (inactive). The result for `O=C(O)C1CCC1` reads 4.14% [at 35.3 µM] (inactive); that for `COC(=O)[C@H]1[C@H]2C[C@@H]3c4[nH]c5cc(OC)ccc5c4CCN3C[C@H]2C[C@@H](OC(=O)COc2ccc(OC)cc2)[C@@H]1OC`, 9.67% [at 35.3 µM] (inactive). The result for `C1COCCO1` reads 2.26% (inactive); that for `C[C@H]1O[C@@H](n2cc(F)c(=O)[nH]c2=O)[C@H](O)[C@@H]1O`, 6.13% [at 35.3 µM] (inactive). `C=C(C)C(=O)NCCC[N+](C)(C)C`: the “cytotoxicity” value was 0.919% (inactive). Consider `CO`, for which the “cytotoxicity” value is 2.22% (inactive). The result for `C=CCn1c(=O)n([C@@H]2O[C@H](CO)[C@@H](O)[C@H]2O)c2nc(N)[nH]c(=O)c21` reads 0.862% [at 35.3 µM] (inactive); that for `CN(C)CCOC(c1ccc(Cl)cc1)c1ccccn1` (stereo not given), -7.78% [at 35.3 µM] (inactive). The result for `CCCCc1ccc(N)cc1` reads -7.08% (inactive).

As for `O=[N+]([O-])c1ccc(CCO)cc1`, the “cytotoxicity” value was -5.04% (inactive).

`COc1cc(CCC(C)=O)ccc1O`: the “cytotoxicity” value is -0.396% (inactive). Take `Nc1nc2c(ncn2CCC(CO)CO)c(=O)[nH]1`: the “cytotoxicity” value was -8.71% [at 35.3 µM] (inactive). On to `CCCC(=O)O[C@]1(C(=O)CCl)[C@@H](C)C[C@H]2[C@@H]3CCC4=CC(=O)C=C[C@]4(C)[C@@]3(F)C(=O)C[C@@]21C`, for which the “cytotoxicity” value is -5.74% [at 35.3 µM] (inactive).

For the compound `N[C@@H](CS)C(=O)O`, the “cytotoxicity” value was -0.117% (inactive). The result for `COC(=O)c1ccc(C(=O)OC)c(C(=O)OC)c1` reads -1.38% (inactive); that for `Nc1ncnc2c1ncn2Cc1c(F)cccc1Cl`, 0.877% [at 35.3 µM] (inactive).

On to `Cc1ccc(Nc2ccc(O)c3c2C(=O)c2ccccc2C3=O)cc1`, for which the “cytotoxicity” value was -3.95% (inactive).
